# Only some compounds are listed: those with a hit (about 7.3% of all), similar ones and a draw of the others.
# ELG1 genotoxic: induces genotoxicity in HEK293T cells with luciferase-tagged ELG1; HEK293T ELG1-luciferase reporter, luminescence, 16 h; Potency, µM (doses to about 46 µM), for the others: top-dose activity change, positive = activation, most hits filed as activators; 330,000 tested, 1.3% active; AID 504466; note: % of control where 0% means no effect; nearly all actives have a fitted effect of over 60% in size
#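 Genotoxic stress is detected as increased luminescence from luciferase-tagged ELG1 in HEK293T cells, measured with ONE-Glo after a 16 hr treatment at 37 °C.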
# FLuc counter: counter-screen for miR-21 project: firefly luciferase inhibitors or activators | P08659 | purified FLuc, Km substrates, luminescence inhibition | Potency, µM (doses to about 57.5 µM), without a hit: top-dose activity change, negative = inhibition, hits mostly inhibitors | 360,000 tested, 6.9% active;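 note: plate controls were vehicle for no effect and reference inhibitor for full effect; nearly all actives have a fitted effect of over 55% in size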
# Target sequence (P08659 whole entry, looked up): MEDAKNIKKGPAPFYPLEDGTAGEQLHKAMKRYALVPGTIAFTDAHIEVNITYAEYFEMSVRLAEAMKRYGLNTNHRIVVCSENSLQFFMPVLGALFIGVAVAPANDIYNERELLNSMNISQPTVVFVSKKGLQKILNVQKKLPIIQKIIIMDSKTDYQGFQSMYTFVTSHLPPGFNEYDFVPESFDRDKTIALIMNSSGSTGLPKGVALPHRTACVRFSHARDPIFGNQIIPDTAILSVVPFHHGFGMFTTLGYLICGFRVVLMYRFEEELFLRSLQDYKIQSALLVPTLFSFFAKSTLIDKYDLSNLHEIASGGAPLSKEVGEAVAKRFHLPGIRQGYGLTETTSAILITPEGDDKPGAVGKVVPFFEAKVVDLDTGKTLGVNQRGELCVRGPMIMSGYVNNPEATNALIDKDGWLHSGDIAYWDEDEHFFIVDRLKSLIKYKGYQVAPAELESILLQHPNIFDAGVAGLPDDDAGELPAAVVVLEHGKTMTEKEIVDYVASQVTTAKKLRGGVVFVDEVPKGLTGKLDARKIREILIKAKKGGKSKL
#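 Purified P. pyralis luciferase, 10 nM final, with Km-level 10 uM D-luciferin and 10 uM ATP in 50 mM Tris acetate pH 7.5, 10 mM Mg acetate, 0.01% Tween-20, 0.05% BSA; 6-point qHTS titration about 60 µM downward; luminescence read.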
# Rab9 promoter act: activators of Rab9 promoter; 320,000 tested, 2.8% active; Potency, µM (doses to about 9.22 µM), without a hit: top-dose activation, negative = inhibition, actives largely listed as activators; Huh7 Rab9 promoter-luciferase reporter, luminescence, 24 h; note: % of control where 0% means no effect; nearly all actives have a fitted effect of over 60% in size
#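 Luminescence read-out: Huh7 cells stably expressing Rab9-luciferase, treated 24 h with compound at 37 °C, then lysed with luciferase reagent for 10 min at ambient before reading.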
# p53 reactivator: mutant p53 re-activation in reporter cells | 320,000 tested, 0.063% active | AID 504706 | H1299 p53-A138V BP100-luciferase reporter, luminescence, 24 h | Potency, µM (titrated, usually from 92.2 µM), for the others: at the top dose activity change, positive = activation, usual class: activators; note: % of control where 0% means no effect; nearly all actives have a fitted effect of over 45% in size
#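 p53-null H1299 cells stably carrying temperature-sensitive p53-A138V and a BP100-luciferase reporter were pinned with compounds (4-point, 1:5 series) and held 24 hrs at 37 deg C. Luminescence was read 10 min after detection reagent.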
# SMN2 splice up: enhancers of SMN2 splice variant expression; HEK293 SMN2-luciferase splicing reporter, luminescence, 30-36 h; Potency, µM (highest dose often 46.1 µM), without a hit: at the highest dose activity change, positive = activation, usual class: activators; 210,000 tested, 2.8% active; AID 1458; note: % of control where 0% means no effect; nearly all actives have a fitted effect of over 55% in size
#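 HEK293 cells carry an SMN2 minigene-luciferase reporter in which exon 7 inclusion puts luciferase in frame. Cells were seeded at 2000 cells/well, attached for 10-12 hours, then exposed to compounds for 30-36 hours at 37C before ONE-Glo luminescence.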
# NPC1 promoter act: NPC1 promoter activation; Huh7 NPC1 promoter luciferase reporter, 24 h; Potency, µM (highest dose often 9.22 µM), inactives show at the top dose activation, actives largely listed as activators; 320,000 tested, 2.4% active; AID 485313; note: % of control where 0% means no effect; nearly all actives have a fitted effect of over 60% in size
#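 NPC1 promoter–luciferase Huh7 cells; 24 h compound; luminescence.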
# Numbers without * were called inactive; u = inconclusive; x = no result shown; [ ] = remark or other dose. Calls come from the whole dose curve; as a rule, active = well fitted curve in the direction sought with a large enough effect; inconclusive = small, poorly fitted or top-dose-only effect, or another doubt; inactive = no such curve, though single readings can be large; an effect the other way counts as inactive or inconclusive. Potency is the fitted concentration of half-maximal effect.
SMILES,ELG1 genotoxic,FLuc counter,Rab9 promoter act,p53 reactivator,SMN2 splice up,NPC1 promoter act
CCNC(=S)NNC(=O)c1csc(C(C)C)c1,13.7%,-22.8%,u,u,11.2µM*,21.8%
O=C(Nc1ccc2c(c1)OCCO2)c1ccc2nccnc2c1,u,3.01µM*,0.794µM*,6.2%,u,1µM*
Cc1cc(C)c2c(N)c(C(=O)NNC(=O)c3ccccc3)sc2n1,u,u,3.55µM*,3.7%,11.2µM*,3.16µM*
Cc1c(NC(=O)c2cccs2)cccc1C(=O)O,12.1%,15.1µM*,u,8.9%,10.4%,u
CC(C)(C)NC(=O)C(c1ccncc1)N(C(=O)C1CSC(=O)C1)c1ccccc1 (configuration not stated),-0.3%,-0.7%,-2.4%,-1.5%,x,-6.2%
NC(=S)N/N=C/c1ccc(-c2ccccc2)o1,8.9%,u,5.1%,17.1%,-13.1%,11.0%
O=C(NCCc1ccc(Cl)cc1)c1cnc2n(c1=O)CCS2,u,u,u,u,u,24.6%
CNC(=O)c1cc(C(=O)c2ccc(C(F)(F)F)cc2)c[nH]1,u,u,18.9%,10.9%,x,20.3%
COc1ccc(-c2cc(C(=O)Nc3c(C)nn(Cc4ccc(F)cc4)c3C)no2)cc1OC,x,-3.7%,x,x,-10.7%,x
COc1ccccc1/C=C/C(=O)N1CCC(c2ccccc2)C1 (configuration not stated),u,9.53µM*,u,u,12.6µM*,u
Cc1ccc(OCc2ccc(C(=O)O)o2)cc1C,u,10.7µM*,u,0.7%,x,u
Cc1onc(-c2ccccc2Cl)c1C(=O)Nc1sc2c(c1C#N)CCC2,-9.3%,9.0%,1.3%,-7.8%,-96.4%,-0.5%
CCOC(=O)c1c(-c2ccccc2)oc2ccc(NS(=O)(=O)c3cc(C)c(C)cc3C)cc12,x,-2.5%,x,x,-5.5%,x
COc1ccccc1CNC(=O)c1ccc2nc(N3CCCCC3)sc2c1,x,u,x,x,-12.5%,x
CC1=NN(C(N)=S)C(=O)C1N=Nc1ccc(S(N)(=O)=O)cc1 (configuration not stated),-1.9%,19µM*,-2.8%,10.5%,x,6.0%
CCCCOc1ccc(-c2nnc(N)s2)cc1,u,7.57µM*,u,14.0%,20.1%,28.0%
Cc1cc(C)c(S(=O)(=O)N2CCN(C)CC2)c(C)c1,1.3%,-0.2%,8.4%,-2.3%,-8.3%,-2.6%
COc1ccc(OCC(=O)Nc2cccc(NC(=O)COc3ccc(OC)cc3)n2)cc1,u,2.13µM*,u,9.6%,-10.6%,2.51µM*
O=C(CCSCc1ccccc1F)N1CCN(c2ccccn2)CC1,18.4µM*,19µM*,u,22.8%,u,24.1%
ClCCl,x,x,x,x,5.6%,x
NC1=NS(=O)(=O)NC1c1cccc(Cl)c1 (configuration not stated),-1.3%,0.1%,-9.9%,-8.3%,6.1%,-3.7%
Cc1ccc(Cl)cc1N1CCN(C(=O)CCSCc2ccccc2F)CC1,x,1.4%,x,x,x,x
CC(C)(C)c1ccc(C(=O)Nc2ccc(C=C(C#N)C#N)cc2)cc1,u,4.78µM*,0.501µM*,u,u,u
Cc1ccc(-n2ncc3c(N4CCN(C)CC4)ncnc32)cc1C,x,4.26µM*,x,x,x,x
CCCCN(C(=O)C1CSC2(C)CCC(=O)N12)c1c(N)n(CC(C)C)c(=O)[nH]c1=O (configuration not stated),0.5%,-1.3%,-0.6%,3.2%,x,-1.1%
SMILES,ELG1 genotoxic,FLuc counter,Rab9 promoter act,p53 reactivator,SMN2 splice up,NPC1 promoter act
CC(C)(C)N=C1NN=C(c2cc3ccccc3o2)CS1,u,1.9µM*,0.398µM*,u,x,0.631µM*
Cc1ccc2c(Cl)c(C(=O)NC3CC3)sc2c1,u,4.78µM*,3.98µM*,23.0%,x,2µM*
CCc1nn(CC(=O)NCCCc2ccccc2)c(=O)c2cc3ccccc3n12,x,1.4%,x,x,1.9%,x
COc1ccc(C(=O)/C=C/c2cccs2)c(OC(=O)c2cccc([N+](=O)[O-])c2)c1,8.0%,4.78µM*,u,22.9%,u,26.6%
CCN(CC(=O)Nc1ccc(NC(C)=O)cc1)C(=O)c1cn(-c2ccccc2)nc1-c1cccs1,-7.3%,21.3µM*,-2.6%,2.5%,x,0.5%
CCc1ccccc1N1C(=O)N(C)c2ccccc2S1(=O)=O,x,-6.2%,x,x,x,x
CC1CCN(C(=O)CN2C(=O)c3ccccc3S2(=O)=O)CC1,u,-10.1%,2.51µM*,8.6%,-5.0%,3.55µM*
CC(=O)Nc1sc(N/N=C\c2ccco2)nc1-c1cccs1,1.7%,16.9µM*,16.4%,u,-11.2%,-1.9%
CC(C)n1c(SCC(=O)c2ccc(F)cc2)nc2c(sc3ccccc32)c1=O,x,-1.1%,x,x,x,x
Cc1ccccc1C(=O)NCCCNC(=O)c1ccco1,1.9%,-2.0%,-0.2%,2.7%,x,-4.0%
N#Cc1ccccc1NC(=O)CSc1nccn1CCc1ccccc1,20.6µM*,21.3µM*,u,u,u,u
CCOC(=O)c1sc(NC(C)=O)cc1C,-1.0%,-10.0%,-1.6%,-3.0%,1.7%,-0.1%
CCn1c(C)nc2cc(C(=O)N/N=C/c3ccc(OC)cc3)ccc21,2.7%,u,-4.1%,-0.9%,-5.5%,-1.0%
CC(=O)c1ccc(NC(=O)CSc2nccn2CCc2ccccc2)cc1,u,13.5µM*,u,u,14.8%,u
O=C(/C=C/c1ccccc1)OCc1cncs1,u,26.9µM*,u,9.2%,7.2%,29.5%
O=C(CCCOc1ccccc1)N1CCN(c2ccccn2)CC1,2.06µM*,6.75µM*,0.891µM*,u,14.1µM*,1.26µM*
CO/N=C/CC(=O)c1cnc(-c2ccc(Cl)cc2)s1,u,u,u,-5.2%,25.1µM*,u
COc1ccccc1N1CCN(C(=O)c2cc3ccc4ccc(C)[nH]c4c3n2)CC1,x,-14.3%,x,x,x,x
COc1ccc(NC(=O)CSc2nccn2Cc2ccccc2)c(OC)c1,7.3%,-25.3%,5.5%,-2.6%,x,0.9%

# Source: PubChem
